Data reported in PubChem BioAssay (NCI).
This is part of a sample that, as a whole, favours compounds with a hit. Of some 83,000 tested, about 20% had one in any assay.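 Negative percent growth values reflect cell death: -40 means 40% of the cells present at the start died, and -100 means all died.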 The source made the active and inactive calls.

System: MDA-MB-435 melanoma
Assay: NCI-60 one-dose screen, 48 h (100 = growth as untreated, 0 = no growth, -100 = all killed)
Conditions: 10 µM unless noted
Description: Growth inhibition of the MDA-MB-435 human Melanoma tumor cell line is measured as a screen for anti-cancer activity. Cells are grown in 96 well plates and exposed to the test compound for 48 hours. Compounds are tested at a single concentration, which is 10^-5 M for most compounds. The reported endpoint is percent growth (GI% or GIPRCNT), where numbers from 0 - 100% represent growth inhibition, and numbers from -100% - 0 represent cell death. For example, a value of 40 represents 60% growth inhibition. A value of 0 means no net growth occurred over the course of the experiment. A value of -40 indicates 40% of cells at the beginning of the experiment died by the end of the experiment. A value of -100 means all cells are dead at the end of the experiment.
NCI-60 Human Tumor Cell Lines Screen was performed using the standard one-dose NCI protocol, which is described in more detail at https://dtp.cancer.gov/discovery_development/nci-60/default.htm.
Compounds with GIPRCNT values below 10 were considered active. Activity score was based on GIPRCNT using the following formula: […]
Score is 0 for GIPRCNT values of 100 or above, 50 for GIPRCNT values of 0, and 100 for GIPRCNT values of -100.

SMILES	growth
O=C(Nc1ccc(-n2cc(-c3ccncc3)c(-c3ccc(Cl)c(O)c3)n2)cc1)c1cc(C(F)(F)F)cc(C(F)(F)F)c1	52.5% (inactive)
O=S(=O)(O)CCI	114% (inactive)
COc1cc(OC)cc(-c2ccc(-c3ccc(C(=N)N)cc3)s2)c1	-97.5% (active)
CCCCCCCCCCCCCCCCNC(=O)Nc1ccc(C)c(NC(=O)NCCCCCCCCCCCCCCCC)c1	105% (inactive)
C/C=C(/C)C(=O)OC1C=C(CO)C(=O)C(OC(=O)C(C)(O)C(C)Cl)C1C(C)C (stereo not given)	-23.2% (active)
c1cc(C2CCCCC2)ccc1OCCCCCCN1CCNCC1	42.1% (inactive)
C=C(C)[C@@H]1CC[C@]2(COC(=O)c3ccccc3C(=O)O)CC[C@]3(C)[C@H](CC[C@@H]4[C@@]5(C)CCCNC(C)(C)[C@@H]5CC[C@]43C)[C@@H]12	60.9% (inactive)
C[C@]12CC[C@H]3[C@@H](CC[C@H]4C[C@@H](O)CC[C@@]43C)[C@@H]1CC(=O)C2	116% (inactive)
COC(=O)C(C)[C@H]1CC[C@@H]2[C@]1(C)CC=C1[C@]23C=C[C@]2(C[C@@H](OC(C)=O)CC[C@]12C)C(C(=O)OC)C3C(=O)OC (stereo not given in full)	95.1% (inactive)
O=c1oc2ccc3ccccc3c2cc1-c1ccnc2[nH]c(=S)[nH]c(=O)c12	106% (inactive)
CC(C)(C)c1ccc(OCCOC(=O)CBr)cc1	112% (inactive)
CC(C)(C)c1ccc([I+]c2ccc(C(C)(C)C)cc2)cc1	-49.1% (active)
Oc1ccc(CN(Cc2ccc(C(F)(F)F)cc2)Cc2ccc(O)c3ncccc23)c2cccnc12	31.4% (inactive)
COc1ccc(-c2nc(N)n(C(=S)Nc3ccccc3)n2)cc1	107% (inactive)
O=C(/C=C1\C(=O)N(Cc2ccc([N+](=O)[O-])cc2)c2ccccc21)c1ccc(OCCN2CCCC2)cc1	48.2% (inactive)
O=S(=O)(Cc1cccc2c(CS(=O)(=O)c3ccc(Cl)cc3)cccc12)c1ccc(Cl)cc1	77.7% (inactive)
C/C=C/C/C=C/[C@H](C)C[C@H](O)[C@@H]1C[C@@H]2O[C@H]2/C=C/[C@H](O)[C@@H](O)/C=C/C[C@H](C)CC(=O)O1	117% (inactive)
C/C=C/C/C=C/[C@H](C)C[C@H](O)[C@@H]1C[C@@H]2O[C@H]2/C=C/[C@@H]2OC(C)(C)O[C@H]2/C=C/C[C@H](C)CC(=O)O1	77.1% (inactive)
Cc1c(Cc2ccccc2)c(=O)oc2c(C)c(OCC(=O)n3nc(C#N)cc3N)ccc12	102% (inactive)
C#CCCCCCCC[C@@H]1OC(=O)[C@H]([C@@H](C)CC)NC(=O)[C@H]([C@@H](C)CC)NC(=O)CC(=O)[C@@H]1C	105% (inactive)

SMILES	growth
CC(=O)Nc1nc(C)c(C(=O)NNS(=O)(=O)c2ccccc2)s1	125% (inactive)
Oc1ccc([S+](c2ccc(O)cc2)c2ccc(O)cc2)cc1	107% (inactive)
CCOP1(=O)CC(C)=C(Cl)C(P(=O)(O)O)C1 (stereo not given)	107% (inactive)
Cc1cc2c(-c3nc4ccccc4[nH]3)c(O)c(O)cc2c(O)c1-c1c(C)cc2c(-c3nc4ccccc4[nH]3)c(O)c(O)cc2c1O	23.3% (inactive)
COc1ccccc1Cn1cc2c(c1)-c1oncc1CC2	-53.7% (active)
COc1cc(OC)c(/C=C/c2ccc3ccccc3[n+]2C)c(OC)c1	-30.6% (active)
COc1ccc(/C=C2\CCCC3=C2N=C2SC=NN2C3c2ccc(OC)c(OC)c2)cc1OC (stereo not given)	18.2% (inactive)
CCCOC(=O)c1c(C)n(C)c2scc[n+]12	90.9% (inactive)
CSc1nc(N)n2nccc2n1	98.3% (inactive)
Nc1cc2c(cc1Br)[nH]c(=O)c1ccccc12	-42.6% (active)
O=C(/C=C/c1ccc(Cl)cc1)c1ccc(Cl)cc1	80.3% (inactive)
CCOC(=O)c1c2c(cn1Cc1ccccc1)-c1oncc1CC2	111% (inactive)
COc1cc(N)c2nccc(C)c2c1OC	110% (inactive)
S=C(N/N=C/c1cc(Cl)cc(Cl)c1)NC12CC3CC(CC(C3)C1)C2	78.4% (inactive)
O=C(O)COc1ccc([N+](=O)[O-])cc1Cl	107% (inactive)
O=C(Nc1ccc(-n2cc(-c3ccncc3)c(-c3ccc(Cl)c(O)c3)n2)cc1)Nc1ccc(Cl)c(C(F)(F)F)c1	-37.7% (active)
COC1(OC)N=C(N)C2(C#N)C3(C(=O)Nc4ccccc43)C12C#N (stereo not given)	91.7% (inactive)
COc1cc(-c2nc3c(c(C)nc4c3nnn4-c3ccccc3)c(=O)o2)cc(OC)c1OC	106% (inactive)
CCS(=O)(=O)OCCO[C@H]1Cc2cc3ccc(=O)oc3cc2OC1(C)C	107% (inactive)
CCCCCCNC(=O)Oc1ccc(/C(=C(/C)Cc2ccc(OC)cc2)c2ccc(OCCN(C)C)cc2)cc1	67.8% (inactive)
